The list is not random: actives were taken first. Their share in the collection is about 8.3%.
BCR signal inh: qHTS Assay to Find Inhibitors of Chronic Active B-Cell Receptor Signaling; ABC-DLBCL IkBa-CBG/CBR reporter, luminescence ratio, 4 h; Potency, µM (top dose mostly 46.1 µM), usual class: inhibitors; hit rate 0.05% among 340,000; AID 493014, 2011; active = well fitted inhibition curve with a large enough effect in the signal ratio, with a control signal flat, not every such curve was filed as active; inconclusive = small, poorly fitted or top-dose-only effect, or effect the other way, or a change in a side signal; the % refers to the signal ratio
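Doxycycline induced both beetle luciferases in TMD8 lymphoma cells; IKK-driven degradation limits the IkappaBalpha-fused green signal, while red luminescence normalises for cell number and nonspecific effects. Compounds tested up to 46 uM, 4 hrs.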
MCF10A rereplic: A quantitative high throughput screen for small molecules that induce DNA re-replication in MCF 10a normal breast cells | Potency, µM (series often up to 46.1 µM), usual class: activators | MCF 10A DNA re-replication, Hoechst nuclear intensity, 48 h | hit rate 2.9% among 350,000; note: nearly all actives have a fitted effect of over 50% in size
SW480 rereplic: A quantitative high throughput screen for small molecules that induce DNA re-replication in SW480 colon adenocarcinoma cells. SW480 DNA re-replication, Hoechst DNA content imaging, 48 h. Potency, µM (highest dose often 46.1 µM), most hits filed as activators. hit rate 1.8% among 340,000. AID 624297, 2012; note: nearly all actives have a fitted effect of over 55% in size
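Hoechst fluorescence of nuclei (405 nm excitation, 500-530 nm emission) measured by plate-scanning imager after 48 hr compound exposure at 37 C; re-replication scored as increased number of nuclei with elevated intensity.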
Giardia kill: Small Molecules that selectively kill Giardia lamblia: qHTS | hit rate 0.15% among 340,000 | AID 540267, 2011 | Giardia lamblia trophozoite viability | activity change, % at 7.66 µM, hits read low; in the data active = activity change below about -80%; inconclusive = between about -30% and that limit;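 note: parasites exposed to compound for two days anaerobically before the ATP read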
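Trophozoites 100 cells/well + cpd; 48 hrs, 37 deg C, anaerobic. ATPLite 1-Step added, 15-30 min RT, luminescence read (ATP-based viability).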
VP16 counter: VP16 counterscreen qHTS for inhibitors of ROR gamma transcriptional activity; AID 2546, 2010; Potency, µM (series often up to 53.6 µM), most hits filed as inhibitors; hit rate 3.5% among 310,000; Drosophila S2 Gal4-VP16 UAS-luciferase, luminescence, 20 h;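 note: Gal4-VP16 expression switched on by copper sulfate through the metallothionein promoter; nearly all actives have a fitted effect of over 50% in size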
RORg inh: qHTS for inhibitors of ROR gamma transcriptional activity. Nuclear receptor ROR-gamma (Mus musculus), P51450. Drosophila S2 Gal4-RORgamma UAS-luciferase reporter, 20 h. Potency, µM (top dose mostly 53.6 µM), usual class: inhibitors. hit rate 5.4% among 310,000; note: nearly all actives have a fitted effect of over 60% in size
Target sequence (P51450 whole entry, looked up, the tested form may be a part): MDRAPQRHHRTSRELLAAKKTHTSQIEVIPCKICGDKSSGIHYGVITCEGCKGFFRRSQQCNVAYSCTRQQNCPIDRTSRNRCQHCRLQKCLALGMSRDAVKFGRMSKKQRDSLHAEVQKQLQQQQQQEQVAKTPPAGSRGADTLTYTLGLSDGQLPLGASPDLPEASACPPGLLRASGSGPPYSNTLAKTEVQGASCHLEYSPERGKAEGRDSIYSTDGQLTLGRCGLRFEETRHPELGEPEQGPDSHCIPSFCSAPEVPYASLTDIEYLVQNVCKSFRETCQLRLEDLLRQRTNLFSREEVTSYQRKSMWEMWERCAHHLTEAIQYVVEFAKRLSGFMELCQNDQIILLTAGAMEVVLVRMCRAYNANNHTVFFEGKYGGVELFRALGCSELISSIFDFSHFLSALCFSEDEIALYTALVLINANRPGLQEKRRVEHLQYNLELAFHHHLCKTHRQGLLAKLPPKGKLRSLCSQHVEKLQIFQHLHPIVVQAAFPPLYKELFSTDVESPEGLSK
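A Gal4/UAS one-hybrid system in insect cells: metallothionein-promoter Gal4–ROR gamma fusion plus Photinus luciferase reporter. Copper sulfate 700 uM final, 20 hr ambient incubation, luminescent detection after 10 min with reagent.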
Each line names hits and unclear results; the compound was inactive in the other large screens. Unless noted, calls come from the whole dose curve; as a rule, active = well fitted curve in the direction sought with a large enough effect; inconclusive = small, poorly fitted or top-dose-only effect, or another doubt; inactive = no such curve, though single readings can be large; an effect the other way counts as inactive or inconclusive.

CCOc1ccc(-n2c(COc3ccc(C)cc3)nnc2SCC(N)=O)cc1	none
CC(=O)Nc1cc2c(cc1[N+](=O)[O-])-c1ccccc1C2O (stereo not drawn)	MCF10A rereplic 18µM, SW480 rereplic inconclusive, Giardia kill inconclusive (no result: BCR signal inh, VP16 counter, RORg inh)
CC#Cc1cc2c(cc1O)CCC1C2CCC2(C)C(O)CCC12 (stereo not drawn)	MCF10A rereplic 8.2µM, SW480 rereplic 9.2µM (no result: BCR signal inh, VP16 counter, RORg inh)
CCc1ccccc1Nc1nn2c(=O)c3ccc(C(=O)NCCCOC(C)C)cc3nc2s1	none (no result: MCF10A rereplic, SW480 rereplic, Giardia kill, VP16 counter, RORg inh)
CC(NC(=O)c1cc2c(=O)n3ccccc3nc2n(CC2CCCO2)c1=N)c1ccccc1 (stereo not drawn)	MCF10A rereplic 5.8µM, SW480 rereplic 6.5µM
COc1ccc(Cl)cc1NC(=O)CSc1nc(NS(=O)(=O)c2ccc(C)cc2)cc(=O)[nH]1	none
Cc1c(CCOC(=O)c2ccc(N3CCOCC3)c([N+](=O)[O-])c2)sc[n+]1CC#N	BCR signal inh inconclusive, MCF10A rereplic 16.4µM
O=C(Nc1ccc(O)c(-c2nc3ccccc3s2)c1)c1cccs1	BCR signal inh inconclusive
COC(=O)C(=Cc1ccc(OCc2ccc([N+](=O)[O-])cc2)c(OC)c1)C(=O)OC	MCF10A rereplic 1.5µM, RORg inh 16µM
CCCN(CC(=O)Nc1ccccc1OC)C(=O)c1ccc2[nH]c3c(c2c1)CC(C)CC3 (stereo not drawn)	MCF10A rereplic inconclusive (no result: VP16 counter, RORg inh)
CNC(=S)NN(c1ccccc1)c1ccccc1	VP16 counter inconclusive, RORg inh 17.8µM
CCc1ccc(-c2cc(C(F)(F)F)n3nc(C(=O)Nc4c(C)nn(Cc5ccccc5Cl)c4C)cc3n2)s1	BCR signal inh inconclusive, MCF10A rereplic 3.26µM, SW480 rereplic 10.3µM
COc1ccc(-n2c3c(c(=O)[nH]c2=O)C(NC(C)=O)(C(F)(F)F)C(=O)N3)cc1 (stereo not drawn)	none
COCCn1c(C)cc(C(=O)COC(=O)c2ccc([N+](=O)[O-])o2)c1C	RORg inh 12.6µM
CCOc1cc(C(=O)Nc2cnccn2)cc(OCC)c1OCC	MCF10A rereplic inconclusive, SW480 rereplic inconclusive
CCOc1ccc(-c2nnc(NC(=O)Cc3ccc(OC)cc3)o2)cc1	MCF10A rereplic inconclusive, VP16 counter 4.5µM, RORg inh 1.8µM
Cc1noc(C)c1COc1ccc(C(=O)NCCc2ccccn2)cc1	BCR signal inh inconclusive, MCF10A rereplic 3.3µM, VP16 counter inconclusive
O=C(CSc1ccc(Cl)cc1)NCc1ccco1	none
CC(=O)Nc1cc(-c2ccc(F)cc2)[nH]n1	none
Cc1cccc(NC(=S)N=Nc2c(O)n(C)c3ccc(S(=O)(=O)N4CCOCC4)cc23)c1	BCR signal inh inconclusive, SW480 rereplic inconclusive, VP16 counter 0.71µM, RORg inh 0.13µM
Cc1nc2ccccn2c1C(=O)N/N=C/c1ccc([N+](=O)[O-])o1	MCF10A rereplic inconclusive, SW480 rereplic inconclusive, Giardia kill -86.1, VP16 counter inconclusive, RORg inh 14.1µM
CCC(C)NC(=O)C1c2ccccc2C(=O)N1Cc1ccc(F)cc1 (stereo not drawn)	none
CN(C)C(=O)CSc1cccc2cccnc12	BCR signal inh inconclusive, MCF10A rereplic inconclusive, SW480 rereplic 5.17µM, VP16 counter inconclusive, RORg inh 10µM
COC1C(CO)OC(n2c3c(Cl)cccc3c3c4c(c5c6cccc(Cl)c6[nH]c5c32)C(=O)NC4=O)C(O)C1O (stereo not drawn)	SW480 rereplic 1.64µM (no result: BCR signal inh, VP16 counter, RORg inh)
O=[N+]([O-])c1ccccc1C1Nc2cccc3cccc(c23)N1	BCR signal inh inconclusive, SW480 rereplic inconclusive, Giardia kill inconclusive, RORg inh 1µM
Cn1nc(-c2ccc(Cl)cc2)c2cc(C(=O)NC3CC3)sc21	MCF10A rereplic 6.5µM, SW480 rereplic inconclusive, VP16 counter 13µM, RORg inh inconclusive
CN(C)c1ccc(/C=C/C(=O)c2cccc(Br)c2)cc1	BCR signal inh inconclusive, MCF10A rereplic 16.4µM, SW480 rereplic inconclusive
COc1ccc(S(=O)(=O)N(C)CC(=O)NCc2cccnc2)cc1OC	MCF10A rereplic 23µM
Cc1ccc(NC(=S)N=Nc2c(O)n(C)c3ccc(S(=O)(=O)N4CCOCC4)cc23)cc1	BCR signal inh inconclusive, MCF10A rereplic inconclusive, VP16 counter 1µM, RORg inh 0.71µM
c1c2c(cc3sc(N4CCOCC4)nc13)OCCO2	BCR signal inh inconclusive, Giardia kill inconclusive, VP16 counter 4.5µM, RORg inh 3.5µM
CNc1ccccc1C(C)(C)c1cc(-c2cccc(OC)c2)no1	VP16 counter inconclusive, RORg inh 1.4µM
Cc1ccc(Cn2c(Cc3ccccc3)nc3ccccc32)cc1	MCF10A rereplic inconclusive, VP16 counter inconclusive, RORg inh 8.9µM
O=C(CCN1C(=O)/C(=C/c2ccccc2Cl)SC1=S)N1CCOCC1	MCF10A rereplic 23.1µM, SW480 rereplic inconclusive, VP16 counter inconclusive, RORg inh 7.08µM
CCc1nc2n(n1)C(O)c1cc([N+](=O)[O-])ccc1S2 (stereo not drawn)	none
Cc1noc(C)c1S(=O)(=O)N(CC(=O)NC(C)c1ccccc1)c1ccc(C(C)C)cc1 (stereo not drawn)	SW480 rereplic inconclusive, RORg inh inconclusive
CC(C)Cn1c2c(c(O)c(C(=O)Nc3ncccc3O)c1=O)CCCC2	BCR signal inh inconclusive, MCF10A rereplic inconclusive, SW480 rereplic inconclusive, VP16 counter 14µM, RORg inh inconclusive
O=C(CN1CCCC1)Nc1ccccc1Sc1ccccc1	none
COc1cccc(-c2csc(N3CCN(C(=O)Nc4ccc(F)cc4)CC3)n2)c1	BCR signal inh inconclusive, MCF10A rereplic inconclusive
Cc1ccc(-c2nnc(-c3ccccc3Br)o2)cc1	BCR signal inh inconclusive, Giardia kill inconclusive, VP16 counter inconclusive, RORg inh 13µM
Cc1nnc(NC(=O)CSc2nnc(-c3ccco3)o2)s1	BCR signal inh inconclusive, VP16 counter 5.01µM, RORg inh 1.58µM
O=C(CCCN1C(=O)/C(=C/c2ccccc2)SC1=S)N1CCOCC1	BCR signal inh inconclusive, VP16 counter inconclusive
CN(C)c1ccc(/C=N/n2ncc3ccccc32)cc1	MCF10A rereplic inconclusive, SW480 rereplic inconclusive, VP16 counter 7.08µM, RORg inh 0.708µM
Cc1ccc(S(=O)(=O)NCCC(=O)Nc2ncccc2O)cc1C	none (no result: VP16 counter, RORg inh)
COC1/C=C/OC2(C)Oc3c(C)c(O)c4c(O)c(c(/C=N/N5CCN(C)CC5)c(O)c4c3C2=O)NC(=O)/C(C)=C/C=C/C(C)C(O)C(C)C(O)C(C)C(OC(C)=O)C1C (stereo not drawn)	none (no result: BCR signal inh, MCF10A rereplic, SW480 rereplic, Giardia kill)
CCCc1ccc(-c2cc(NC(=O)CSc3n[nH]c(N)n3)n(-c3ccccc3)n2)cc1	BCR signal inh inconclusive, MCF10A rereplic 20.6µM, SW480 rereplic inconclusive
Oc1cccc(Nc2nc(NCC3CCCO3)c3ccccc3n2)c1 (stereo not drawn)	BCR signal inh inconclusive, MCF10A rereplic 15µM, VP16 counter inconclusive

From PubChem BioAssay
